According to PubChem BioAssay (NCI):
This is part of a sample that, as a whole, favours compounds with a hit. Of some 83,000 tested, about 20% had one in any assay.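 Compound tested at a single concentration for 48 hours in 96-well plates; a percent growth value below 10 was scored as active.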 Activity calls are given as the source filed them.

Tested on: HCT-116 colon
Test: NCI-60 one-dose screen, 48 h (100 = growth as untreated, 0 = no growth, -100 = all killed)
Settings: 10 µM unless noted

Compound	growth
O=S(=O)(c1ccccc1)N1CCCN(c2nc(-c3ccccc3)nc3nc(-c4ccccc4)oc23)CC1	89.5% (inactive)
Clc1ccc(-c2cn3ccsc3n2)c(Cl)c1Cl	91.7% (inactive)
O=C(CN1C(=O)/C(=C/c2ccco2)SC1=S)NCCc1c[nH]c2ccc(F)cc12	96.6% (inactive)
COc1cc(C2C3=C(COC3=O)N(CCO)c3cc4c(cc32)OCCO4)cc(OC)c1OC (stereo not given)	0.547% (active)
N/C(=N\c1nc2ccccc2s1)NC(=NC1CCCCC1)NC1CCCCC1	0.368% (active)
CC(O)c1ncc(/C=C2\SC(=S)N(Cc3ccccc3)C2=O)s1 (stereo not given)	96% (inactive)
COc1ccc2nc3ccccc3c(NCc3ccc(F)cc3)c2c1	8.89% (active)
COc1cc(-c2cc(-c3ccc(Nc4ncnc5cc(Cl)ccc45)cc3)nc(N3CCN(C)CC3)n2)cc(OC)c1OC	64% (inactive)
O=C(Nc1cccnc1Nc1ccc(Cl)cc1)c1cn(Cc2ccc(F)cc2)nn1	84.6% (inactive)
N#Cc1c(NC(=O)c2cccs2)[n+]([O-])c2ccc(Cl)cc2[n+]1[O-]	79.8% (inactive)
CCOC(=O)/C=C/c1c(C)[nH]c(=O)[nH]c1=O	53% (inactive)
COc1ccc(C2C3=C(COC3=O)N(CCO)c3cc4c(cc32)OCCO4)cc1OC (stereo not given)	18.2% (inactive)
CN1CCN(c2ccc3c(c2)nc(NNC(=O)c2cnccn2)c2cccn23)CC1	23.1% (inactive)
C=CCOC(=O)C1=C(C)NC(=O)NC1c1c(Cl)n(C)c2ccccc12 (stereo not given)	93.4% (inactive)
COc1ccc(Cl)cc1Nc1nc(C(F)(F)F)ccc1C(=O)N/N=C/c1ccccc1Cl	14.2% (inactive)
N#Cc1c(-c2ccccc2)nc2c(c(-c3ccccc3)nn2-c2ccccc2)c1-c1ccc(N2CCOCC2)cc1	65.5% (inactive)
O=C(CCCCCCCCC(=O)N/N=C\c1cc(Cl)ccc1O)N/N=C\c1cc(Cl)ccc1O	22.7% (inactive)
CC12CCC(/C(=C/NNc3ccc([N+](=O)[O-])cc3[N+](=O)[O-])C1=O)C2(C)C (stereo not given)	50.7% (inactive)
Nc1ccc([N+](=O)[O-])cc1N=C/C=C/c1ccccc1	67.2% (inactive)
CC1CN=C(c2cccc(-c3ccc(-c4ccccc4)o3)c2)N1 (stereo not given)	-67.9% (active)

Compound	growth
CCCCc1oc2ccccc2c1C(=O)c1ccc(O)cc1	83.2% (inactive)
Cc1cc2oc(=O)cc(CP(=O)(O)O)c2cc1O	100% (inactive)
CCOC(=O)C1=C(C)N=C2SC=C(c3ccccc3)N2[C@H]1c1cn[nH]c1-c1ccc(Cl)cc1	18.5% (inactive)
CCN1C(=S)N(CC)C2C1NC(=S)N2/N=C/C=C/c1ccccc1OC (stereo not given)	13.6% (inactive)
CC(=O)N/C(=C1/OC(C(O)C(O)C(O)CO)CN1C)[P+](c1ccccc1)(c1ccccc1)c1ccccc1 (stereo not given)	100% (inactive)
CCn1cc(C(=O)N/N=C/c2ccc(Br)cc2)c(=O)c2cc(F)c(N3CCNC(C)C3)c(F)c21 (stereo not given)	67.7% (inactive)
CCNc1nc(-c2ccc(F)cc2)c(C#N)c(=O)n1C	52.1% (inactive)
C(/C=C/c1ccccc1)=Nc1ccc(CCc2ccc(N=C/C=C/c3ccccc3)cc2)cc1	54.1% (inactive)
O=C(N/N=C/c1ccc([N+](=O)[O-])cc1)c1ccc2nc(-c3ccc(Cl)cc3)[nH]c2c1	14.6% (inactive)
Fc1ccc(CNc2c3ccccc3nc3ccccc23)cc1	12.6% (inactive)
O=C(CSc1nnc2sc(Nc3cccc(Cl)c3)nn12)c1ccc(F)cc1	85.8% (inactive)
Cn1c(=O)c2c(nc(NC3=NS(=O)(=O)c4ccccc43)n2Cc2ccccc2)n(C)c1=O	103% (inactive)
O=c1nc(Nc2nc3ccccc3s2)[nH]c(=O)c2ccccc12	103% (inactive)
c1ccc2cc(Cn3c[n+](Cc4ccc5ccccc5c4)c4ccccc43)ccc2c1	-90.6% (active)
Cc1[nH]c(/C=C/C(=O)c2ccc(C(F)(F)F)c(F)c2)c(C)c1C(=O)NCC(C)C	96.7% (inactive)
O=C(Nc1cccc(NC(=O)C2CCCCC2)c1)c1ccccn1	93.6% (inactive)
CCOC(=O)c1c2c(n3ccccc13)C(=O)c1ncccc1C2=O	0.586% (active)
COc1ccc(C(c2cc(OC)c(OC)c(OC)c2)N2CCN(Cc3ccccc3)CC2)cc1 (stereo not given)	56.7% (inactive)
CN(C)c1ccc(/C=C2/C=C(c3ccccc3)OC2=O)cc1	100% (inactive)
C#CC#CC#CC#CC#CC#CC#CC#CCC1OCC(COC(=O)O[C@@H](C(=O)O[C@H]2C[C@@]3(O)[C@@H](OC(=O)c4ccccc4)[C@@H]4[C@]5(OC(C)=O)CO[C@@H]5C[C@H](O)[C@@]4(C)C(=O)[C@H](OC(C)=O)C(=C2C)C3(C)C)[C@@H](NC(=O)c2ccccc2)c2ccccc2)O1 (stereo not given in full)	9.48% (active)

Tested on: HCC-2998 colon
Test: as above
Settings: 10 µM unless noted

Compound	growth
O=S(=O)(c1ccccc1)N1CCCN(c2nc(-c3ccccc3)nc3nc(-c4ccccc4)oc23)CC1	108% (inactive)
Clc1ccc(-c2cn3ccsc3n2)c(Cl)c1Cl	92.5% (inactive)
O=C(CN1C(=O)/C(=C/c2ccco2)SC1=S)NCCc1c[nH]c2ccc(F)cc12	115% (inactive)
COc1cc(C2C3=C(COC3=O)N(CCO)c3cc4c(cc32)OCCO4)cc(OC)c1OC (stereo not given)	-0.511% (active)
N/C(=N\c1nc2ccccc2s1)NC(=NC1CCCCC1)NC1CCCCC1	-88.6% (active)
CC(O)c1ncc(/C=C2\SC(=S)N(Cc3ccccc3)C2=O)s1 (stereo not given)	120% (inactive)
COc1ccc2nc3ccccc3c(NCc3ccc(F)cc3)c2c1	-77.6% (active)
COc1cc(-c2cc(-c3ccc(Nc4ncnc5cc(Cl)ccc45)cc3)nc(N3CCN(C)CC3)n2)cc(OC)c1OC	110% (inactive)
O=C(Nc1cccnc1Nc1ccc(Cl)cc1)c1cn(Cc2ccc(F)cc2)nn1	100% (inactive)
N#Cc1c(NC(=O)c2cccs2)[n+]([O-])c2ccc(Cl)cc2[n+]1[O-]	111% (inactive)
CCOC(=O)/C=C/c1c(C)[nH]c(=O)[nH]c1=O	107% (inactive)
COc1ccc(C2C3=C(COC3=O)N(CCO)c3cc4c(cc32)OCCO4)cc1OC (stereo not given)	48.7% (inactive)
CN1CCN(c2ccc3c(c2)nc(NNC(=O)c2cnccn2)c2cccn23)CC1	47.8% (inactive)
C=CCOC(=O)C1=C(C)NC(=O)NC1c1c(Cl)n(C)c2ccccc12 (stereo not given)	104% (inactive)
COc1ccc(Cl)cc1Nc1nc(C(F)(F)F)ccc1C(=O)N/N=C/c1ccccc1Cl	-11.2% (active)
N#Cc1c(-c2ccccc2)nc2c(c(-c3ccccc3)nn2-c2ccccc2)c1-c1ccc(N2CCOCC2)cc1	107% (inactive)
O=C(CCCCCCCCC(=O)N/N=C\c1cc(Cl)ccc1O)N/N=C\c1cc(Cl)ccc1O	39% (inactive)
CC12CCC(/C(=C/NNc3ccc([N+](=O)[O-])cc3[N+](=O)[O-])C1=O)C2(C)C (stereo not given)	93.4% (inactive)
Nc1ccc([N+](=O)[O-])cc1N=C/C=C/c1ccccc1	73% (inactive)
CC1CN=C(c2cccc(-c3ccc(-c4ccccc4)o3)c2)N1 (stereo not given)	-65.4% (active)

Compound	growth
CCCCc1oc2ccccc2c1C(=O)c1ccc(O)cc1	460% (inactive)
Cc1cc2oc(=O)cc(CP(=O)(O)O)c2cc1O	103% (inactive)
CCOC(=O)C1=C(C)N=C2SC=C(c3ccccc3)N2[C@H]1c1cn[nH]c1-c1ccc(Cl)cc1	109% (inactive)
CCN1C(=S)N(CC)C2C1NC(=S)N2/N=C/C=C/c1ccccc1OC (stereo not given)	11.6% (inactive)
CC(=O)N/C(=C1/OC(C(O)C(O)C(O)CO)CN1C)[P+](c1ccccc1)(c1ccccc1)c1ccccc1 (stereo not given)	97.7% (inactive)
CCn1cc(C(=O)N/N=C/c2ccc(Br)cc2)c(=O)c2cc(F)c(N3CCNC(C)C3)c(F)c21 (stereo not given)	25.9% (inactive)
CCNc1nc(-c2ccc(F)cc2)c(C#N)c(=O)n1C	88.8% (inactive)
C(/C=C/c1ccccc1)=Nc1ccc(CCc2ccc(N=C/C=C/c3ccccc3)cc2)cc1	108% (inactive)
O=C(N/N=C/c1ccc([N+](=O)[O-])cc1)c1ccc2nc(-c3ccc(Cl)cc3)[nH]c2c1	14.9% (inactive)
Fc1ccc(CNc2c3ccccc3nc3ccccc23)cc1	18.3% (inactive)
O=C(CSc1nnc2sc(Nc3cccc(Cl)c3)nn12)c1ccc(F)cc1	103% (inactive)
Cn1c(=O)c2c(nc(NC3=NS(=O)(=O)c4ccccc43)n2Cc2ccccc2)n(C)c1=O	107% (inactive)
O=c1nc(Nc2nc3ccccc3s2)[nH]c(=O)c2ccccc12	98.4% (inactive)
c1ccc2cc(Cn3c[n+](Cc4ccc5ccccc5c4)c4ccccc43)ccc2c1	-53.3% (active)
Cc1[nH]c(/C=C/C(=O)c2ccc(C(F)(F)F)c(F)c2)c(C)c1C(=O)NCC(C)C	98.9% (inactive)
O=C(Nc1cccc(NC(=O)C2CCCCC2)c1)c1ccccn1	87.4% (inactive)
CCOC(=O)c1c2c(n3ccccc13)C(=O)c1ncccc1C2=O	38.2% (inactive)
COc1ccc(C(c2cc(OC)c(OC)c(OC)c2)N2CCN(Cc3ccccc3)CC2)cc1 (stereo not given)	91.9% (inactive)
CN(C)c1ccc(/C=C2/C=C(c3ccccc3)OC2=O)cc1	95% (inactive)
C#CC#CC#CC#CC#CC#CC#CC#CCC1OCC(COC(=O)O[C@@H](C(=O)O[C@H]2C[C@@]3(O)[C@@H](OC(=O)c4ccccc4)[C@@H]4[C@]5(OC(C)=O)CO[C@@H]5C[C@H](O)[C@@]4(C)C(=O)[C@H](OC(C)=O)C(=C2C)C3(C)C)[C@@H](NC(=O)c2ccccc2)c2ccccc2)O1 (stereo not given in full)	1.97% (active)
